In experiment [1] the target is T1, Ephrin type-A receptor 3 (Homo sapiens) (UniProt P29320).
T1 sequence (whole entry): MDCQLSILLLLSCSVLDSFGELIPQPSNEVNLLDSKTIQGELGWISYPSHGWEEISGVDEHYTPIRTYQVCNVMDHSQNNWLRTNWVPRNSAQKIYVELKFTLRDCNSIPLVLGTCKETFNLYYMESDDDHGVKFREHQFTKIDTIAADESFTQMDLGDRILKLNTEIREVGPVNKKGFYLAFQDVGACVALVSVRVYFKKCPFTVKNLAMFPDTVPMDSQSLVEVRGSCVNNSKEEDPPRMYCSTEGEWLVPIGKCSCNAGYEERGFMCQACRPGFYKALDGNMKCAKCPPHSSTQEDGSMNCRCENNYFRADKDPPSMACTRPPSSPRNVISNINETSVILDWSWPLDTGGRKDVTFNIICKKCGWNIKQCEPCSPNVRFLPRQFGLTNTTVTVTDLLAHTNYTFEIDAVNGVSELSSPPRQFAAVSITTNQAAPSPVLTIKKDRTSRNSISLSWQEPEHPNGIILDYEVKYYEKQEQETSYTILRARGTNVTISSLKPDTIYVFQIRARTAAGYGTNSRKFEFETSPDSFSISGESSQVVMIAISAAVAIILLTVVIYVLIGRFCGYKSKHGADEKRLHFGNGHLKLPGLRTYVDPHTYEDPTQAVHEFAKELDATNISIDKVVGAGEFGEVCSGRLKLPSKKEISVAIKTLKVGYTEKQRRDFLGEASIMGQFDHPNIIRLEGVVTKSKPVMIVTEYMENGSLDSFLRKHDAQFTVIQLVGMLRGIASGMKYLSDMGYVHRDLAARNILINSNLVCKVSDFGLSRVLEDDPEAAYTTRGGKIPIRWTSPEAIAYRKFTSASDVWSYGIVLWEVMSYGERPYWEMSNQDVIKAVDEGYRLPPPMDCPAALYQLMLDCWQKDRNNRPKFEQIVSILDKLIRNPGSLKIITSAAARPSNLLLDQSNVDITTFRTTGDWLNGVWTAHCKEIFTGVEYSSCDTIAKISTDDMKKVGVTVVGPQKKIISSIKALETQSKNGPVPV
The note with it: at 10 µM.

For experiment [2], the target named is Ephrin type-A receptor 4 (Homo sapiens) (UniProt P54764). Conditions: at 1 µM.
Ephrin type-A receptor 4 (Homo sapiens), sequence (P54764 whole entry): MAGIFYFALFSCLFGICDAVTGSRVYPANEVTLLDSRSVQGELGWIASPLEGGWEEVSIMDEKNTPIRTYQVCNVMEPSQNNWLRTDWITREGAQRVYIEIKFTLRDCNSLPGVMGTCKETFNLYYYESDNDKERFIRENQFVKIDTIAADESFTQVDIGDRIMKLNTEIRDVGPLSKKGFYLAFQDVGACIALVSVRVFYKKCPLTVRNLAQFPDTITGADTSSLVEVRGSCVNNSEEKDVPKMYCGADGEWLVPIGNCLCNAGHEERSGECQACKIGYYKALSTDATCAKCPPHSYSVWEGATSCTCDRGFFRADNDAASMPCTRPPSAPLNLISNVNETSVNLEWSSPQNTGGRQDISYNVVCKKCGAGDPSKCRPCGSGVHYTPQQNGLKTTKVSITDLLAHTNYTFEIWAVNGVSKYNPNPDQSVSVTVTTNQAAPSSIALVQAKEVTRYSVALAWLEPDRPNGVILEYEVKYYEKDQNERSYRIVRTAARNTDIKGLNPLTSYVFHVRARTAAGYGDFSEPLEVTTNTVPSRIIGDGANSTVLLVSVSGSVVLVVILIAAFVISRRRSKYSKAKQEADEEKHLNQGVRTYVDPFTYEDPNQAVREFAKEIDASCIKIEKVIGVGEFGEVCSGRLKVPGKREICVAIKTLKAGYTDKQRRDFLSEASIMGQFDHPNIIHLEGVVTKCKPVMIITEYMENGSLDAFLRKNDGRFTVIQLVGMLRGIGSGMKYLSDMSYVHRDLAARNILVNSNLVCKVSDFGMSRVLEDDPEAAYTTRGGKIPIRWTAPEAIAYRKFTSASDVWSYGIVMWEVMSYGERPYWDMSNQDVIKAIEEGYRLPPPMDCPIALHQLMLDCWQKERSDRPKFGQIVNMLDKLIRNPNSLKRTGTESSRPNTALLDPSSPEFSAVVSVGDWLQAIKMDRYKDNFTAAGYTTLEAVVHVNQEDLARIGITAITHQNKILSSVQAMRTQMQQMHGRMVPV
For experiment [3] the target is unchanged. The note with it: at 10 µM.
Experiment [4] deals with Ephrin type-A receptor 5 (Homo sapiens) (UniProt P54756). The note with it: at 1 µM.
Ephrin type-A receptor 5 (Homo sapiens), sequence (P54756 whole entry): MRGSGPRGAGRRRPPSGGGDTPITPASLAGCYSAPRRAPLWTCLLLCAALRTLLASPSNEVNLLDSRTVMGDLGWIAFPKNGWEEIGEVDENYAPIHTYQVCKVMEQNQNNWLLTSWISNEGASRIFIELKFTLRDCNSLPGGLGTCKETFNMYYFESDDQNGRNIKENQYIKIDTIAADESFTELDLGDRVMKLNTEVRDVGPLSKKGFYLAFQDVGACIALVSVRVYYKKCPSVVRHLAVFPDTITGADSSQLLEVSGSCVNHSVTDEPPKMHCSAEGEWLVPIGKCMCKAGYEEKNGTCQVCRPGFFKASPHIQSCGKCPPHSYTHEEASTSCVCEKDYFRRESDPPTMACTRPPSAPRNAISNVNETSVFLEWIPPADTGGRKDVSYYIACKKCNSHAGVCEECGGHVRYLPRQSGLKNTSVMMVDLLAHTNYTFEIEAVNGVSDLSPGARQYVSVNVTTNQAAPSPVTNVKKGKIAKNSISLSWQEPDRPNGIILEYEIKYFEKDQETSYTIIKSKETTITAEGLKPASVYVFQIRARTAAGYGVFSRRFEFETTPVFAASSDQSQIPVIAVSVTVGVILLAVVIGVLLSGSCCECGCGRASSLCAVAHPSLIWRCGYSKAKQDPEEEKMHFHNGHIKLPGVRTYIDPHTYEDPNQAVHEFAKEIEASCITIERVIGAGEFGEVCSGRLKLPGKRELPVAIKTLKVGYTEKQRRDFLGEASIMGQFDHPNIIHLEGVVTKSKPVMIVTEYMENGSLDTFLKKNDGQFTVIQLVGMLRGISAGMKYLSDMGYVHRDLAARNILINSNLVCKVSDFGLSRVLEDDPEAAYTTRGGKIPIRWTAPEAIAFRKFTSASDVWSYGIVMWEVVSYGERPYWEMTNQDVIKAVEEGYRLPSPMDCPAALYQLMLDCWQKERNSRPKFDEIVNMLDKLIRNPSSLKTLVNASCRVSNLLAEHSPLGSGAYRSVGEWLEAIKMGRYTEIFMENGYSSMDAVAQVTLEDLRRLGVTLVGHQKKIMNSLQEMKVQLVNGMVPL
Experiment [5] has the same target. The note with it: at 10 µM.
Experiment [6] has as its target Ephrin type-A receptor 7 (Homo sapiens) (UniProt Q15375). The note with it: at 1 µM.
Experiment [7] has the same target. The note with it: at 10 µM.
The target of experiment [8] is T2, Ephrin type-A receptor 8 (Homo sapiens) (UniProt P29322).
T2 sequence (whole entry): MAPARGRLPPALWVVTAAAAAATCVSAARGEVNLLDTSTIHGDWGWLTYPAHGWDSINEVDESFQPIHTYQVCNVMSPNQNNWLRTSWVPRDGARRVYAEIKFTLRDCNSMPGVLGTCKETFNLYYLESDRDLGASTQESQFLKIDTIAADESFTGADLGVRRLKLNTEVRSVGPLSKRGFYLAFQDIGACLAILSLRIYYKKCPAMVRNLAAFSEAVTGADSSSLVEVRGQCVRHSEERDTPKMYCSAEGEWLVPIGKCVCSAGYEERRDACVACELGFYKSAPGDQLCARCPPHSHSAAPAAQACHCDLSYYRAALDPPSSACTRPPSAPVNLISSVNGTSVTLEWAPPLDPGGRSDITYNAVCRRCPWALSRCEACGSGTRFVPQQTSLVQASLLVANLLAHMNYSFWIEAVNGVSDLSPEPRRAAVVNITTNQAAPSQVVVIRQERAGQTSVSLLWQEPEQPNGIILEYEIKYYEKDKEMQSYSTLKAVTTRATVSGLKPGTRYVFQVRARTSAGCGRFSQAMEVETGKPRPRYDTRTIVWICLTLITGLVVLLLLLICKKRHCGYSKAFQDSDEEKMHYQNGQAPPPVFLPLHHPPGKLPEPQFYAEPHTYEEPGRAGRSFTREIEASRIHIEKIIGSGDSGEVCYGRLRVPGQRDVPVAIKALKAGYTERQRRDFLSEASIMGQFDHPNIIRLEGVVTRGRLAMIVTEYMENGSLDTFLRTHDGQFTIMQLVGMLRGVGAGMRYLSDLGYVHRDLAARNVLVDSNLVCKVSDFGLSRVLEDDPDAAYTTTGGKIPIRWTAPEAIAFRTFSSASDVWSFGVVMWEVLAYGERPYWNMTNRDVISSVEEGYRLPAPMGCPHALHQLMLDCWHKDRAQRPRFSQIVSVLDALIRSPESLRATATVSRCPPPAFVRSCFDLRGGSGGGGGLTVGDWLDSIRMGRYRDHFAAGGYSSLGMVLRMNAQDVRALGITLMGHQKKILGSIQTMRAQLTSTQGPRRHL
Conditions: at 1 µM.

The target of experiment [9] is T2, Ephrin type-A receptor 8 (Homo sapiens). The note with it: at 10 µM.
Experiment [10] concerns the target T3, Ephrin type-B receptor 1 (Homo sapiens) (UniProt P54762).
T3 sequence (whole entry): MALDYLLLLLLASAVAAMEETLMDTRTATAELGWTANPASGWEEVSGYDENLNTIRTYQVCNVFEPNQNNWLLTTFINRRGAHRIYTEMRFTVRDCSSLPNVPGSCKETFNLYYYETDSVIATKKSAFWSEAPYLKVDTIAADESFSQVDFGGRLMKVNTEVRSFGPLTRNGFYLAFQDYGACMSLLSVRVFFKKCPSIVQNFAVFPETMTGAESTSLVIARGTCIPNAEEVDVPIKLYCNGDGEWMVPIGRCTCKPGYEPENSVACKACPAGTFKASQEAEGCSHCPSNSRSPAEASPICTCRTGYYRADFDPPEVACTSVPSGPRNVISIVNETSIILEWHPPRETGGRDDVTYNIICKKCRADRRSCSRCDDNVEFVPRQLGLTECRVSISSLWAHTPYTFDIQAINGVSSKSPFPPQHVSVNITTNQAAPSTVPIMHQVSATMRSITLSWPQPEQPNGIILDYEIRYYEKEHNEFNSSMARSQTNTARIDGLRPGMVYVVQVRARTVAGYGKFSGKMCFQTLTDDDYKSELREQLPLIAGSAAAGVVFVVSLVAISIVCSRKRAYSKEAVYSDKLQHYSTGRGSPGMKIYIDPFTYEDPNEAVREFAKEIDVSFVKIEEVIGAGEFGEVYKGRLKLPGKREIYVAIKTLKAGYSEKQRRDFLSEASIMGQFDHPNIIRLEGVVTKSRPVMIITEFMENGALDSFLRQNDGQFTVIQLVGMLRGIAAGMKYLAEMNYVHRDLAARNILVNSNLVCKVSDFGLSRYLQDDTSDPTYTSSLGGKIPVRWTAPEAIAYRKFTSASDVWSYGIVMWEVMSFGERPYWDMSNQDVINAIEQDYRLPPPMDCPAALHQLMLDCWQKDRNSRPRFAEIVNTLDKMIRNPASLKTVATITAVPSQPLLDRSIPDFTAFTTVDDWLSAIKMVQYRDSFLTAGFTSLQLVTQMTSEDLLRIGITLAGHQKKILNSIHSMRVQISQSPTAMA
Conditions: at 1 µM.

A word on the residual activity: it is the signal under treatment as a percentage of the control signal.

Ephrin type-A receptor 7 (Homo sapiens), sequence (Q15375 28-998 limits assumed): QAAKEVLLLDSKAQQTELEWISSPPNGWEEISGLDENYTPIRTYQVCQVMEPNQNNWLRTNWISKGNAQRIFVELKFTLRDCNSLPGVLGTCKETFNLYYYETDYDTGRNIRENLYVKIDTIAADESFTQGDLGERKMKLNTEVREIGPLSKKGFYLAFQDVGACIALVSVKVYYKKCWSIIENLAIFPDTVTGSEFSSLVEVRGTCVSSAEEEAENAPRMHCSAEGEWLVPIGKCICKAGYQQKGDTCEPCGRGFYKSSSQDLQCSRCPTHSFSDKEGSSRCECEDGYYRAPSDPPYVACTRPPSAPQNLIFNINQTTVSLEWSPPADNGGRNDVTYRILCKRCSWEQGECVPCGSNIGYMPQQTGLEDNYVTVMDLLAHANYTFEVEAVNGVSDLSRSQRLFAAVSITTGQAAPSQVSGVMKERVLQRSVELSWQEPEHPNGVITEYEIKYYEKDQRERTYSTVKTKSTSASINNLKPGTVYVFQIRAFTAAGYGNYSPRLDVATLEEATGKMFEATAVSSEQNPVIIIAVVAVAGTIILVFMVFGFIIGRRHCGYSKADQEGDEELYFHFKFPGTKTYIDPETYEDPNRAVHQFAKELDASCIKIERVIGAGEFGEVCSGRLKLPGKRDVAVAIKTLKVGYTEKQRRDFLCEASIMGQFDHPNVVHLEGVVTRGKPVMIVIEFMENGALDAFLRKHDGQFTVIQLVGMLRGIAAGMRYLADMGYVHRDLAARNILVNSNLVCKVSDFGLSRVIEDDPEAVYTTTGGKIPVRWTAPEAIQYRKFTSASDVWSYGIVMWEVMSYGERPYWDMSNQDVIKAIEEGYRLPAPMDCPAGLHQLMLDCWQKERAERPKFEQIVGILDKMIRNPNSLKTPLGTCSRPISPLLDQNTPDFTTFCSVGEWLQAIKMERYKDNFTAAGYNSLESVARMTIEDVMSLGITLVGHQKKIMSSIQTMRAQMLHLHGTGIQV

Regarding `Nc1ccc2ncnc(NCCc3ccc(Oc4ccccc4)cc3)c2c1`, the residual activity in experiment [1] stood at 92%; in [2], 125%; in experiment [3], 104%; in [4], 110%; in [5] it was 113%; in experiment [6], 112%. Further, the residual activity came out at 100% in experiment [7], 104% in experiment [8], 99% in experiment [9] and 114% in [10].

Values taken from ChEMBL document CHEMBL2218924, “A broad activity screen in support of a chemogenomic map for kinase signalling research and drug discovery” (Biochem J, 2013).
